PubChem BioAssay (EPA / NIEHS)
Records with an inconclusive call do not appear. Calls of active or inactive are those of the source. The calls were made as follows, unless noted: active = hit-call score of the fitted dose curve at least 0.9, where 1 is the maximum; inactive = score below 0.9.

Experiments:
[1] = ATG_TCF_b_cat_CIS: Attagene CIS-FACTORIAL HepG2 Assay for human T-Cell-Factor with beta-catenin (TCF/b-cat) (AID 2282965); settings: HepG2 TCF/beta-catenin cis-reporter transcription, actives raise or lower the signal
In short: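 HepG2, transient MRTU transfection, cis-element-driven reporters (endogenous TFs). 24 h compound exposure. Readout: reporter mRNA by RT-PCR + 6-FAM primer extension, HpaI digest, capillary electrophoresis. Gain/loss fit vs DMSO baseline.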

[2] = ATG_TAL_CIS: Attagene CIS-FACTORIAL HepG2 Assay for human TAL Basal Promoter (AID 2282966); settings: HepG2 Attagene cis-factorial TAL promoter reporter; actives raise or lower the signal;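 also: background control endpoint measuring basal TAL promoter reporter mRNA not a specific factor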
In short: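 HepG2 cells transiently transfected with multiplexed cis-promoter reporter units, dosed 24 h. Reporter mRNA quantified by RT-PCR, 6-FAM labelling, HpaI digestion and capillary electrophoresis; TAL basal promoter serves as background control, fitted bidirectionally versus DMSO.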

[3] = biological target: Estrogen receptor (Homo sapiens) (UniProt P03372); assay: ATG_ERa_TRANS: Attagene TRANS-FACTORIAL HepG2 Assay for human Estrogen Receptor alpha (ERa) (AID 2282970; active = hit-call score of the fitted dose curve at least 0.9, where 1 is the maximum); settings: HepG2 Attagene TRANS ERa GAL4 reporter, mRNA
Estrogen receptor (Homo sapiens), sequence (P03372 whole entry, looked up, the tested form may be a part): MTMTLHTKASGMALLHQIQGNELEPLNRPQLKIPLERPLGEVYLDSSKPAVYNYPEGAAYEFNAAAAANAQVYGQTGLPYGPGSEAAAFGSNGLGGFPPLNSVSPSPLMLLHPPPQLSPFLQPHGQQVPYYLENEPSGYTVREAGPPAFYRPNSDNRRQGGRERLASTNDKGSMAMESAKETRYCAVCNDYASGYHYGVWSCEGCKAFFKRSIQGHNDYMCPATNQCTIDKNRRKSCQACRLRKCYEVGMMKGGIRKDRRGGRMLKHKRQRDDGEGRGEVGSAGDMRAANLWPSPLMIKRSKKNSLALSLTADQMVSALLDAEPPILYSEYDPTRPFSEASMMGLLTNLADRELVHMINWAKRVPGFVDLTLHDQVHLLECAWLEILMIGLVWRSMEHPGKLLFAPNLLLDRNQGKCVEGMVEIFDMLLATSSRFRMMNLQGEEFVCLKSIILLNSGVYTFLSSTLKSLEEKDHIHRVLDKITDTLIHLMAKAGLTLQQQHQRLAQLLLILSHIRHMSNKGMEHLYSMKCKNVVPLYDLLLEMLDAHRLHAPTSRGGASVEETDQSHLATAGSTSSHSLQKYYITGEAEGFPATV
In short: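 HepG2 cells transiently transfected with multiplexed GAL4-UAS reporter units read out chimeric NR-Gal4 activity. After 24 h compound exposure, reporter mRNA was quantified by RT-PCR, 6-FAM labeling, HpaI digestion and capillary electrophoresis, relative to DMSO.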

[4] = biological target: X-box-binding protein 1 (Homo sapiens) (UniProt P17861); assay: ATG_Xbp1_CIS: Attagene CIS-FACTORIAL HepG2 Assay for human X-box Binding Protein 1 (XBP1) (AID 2282972); settings: HepG2 XBP1 cis-element reporter, Attagene multiplex; actives raise or lower the signal
X-box-binding protein 1 (Homo sapiens), sequence (P17861 whole entry, looked up): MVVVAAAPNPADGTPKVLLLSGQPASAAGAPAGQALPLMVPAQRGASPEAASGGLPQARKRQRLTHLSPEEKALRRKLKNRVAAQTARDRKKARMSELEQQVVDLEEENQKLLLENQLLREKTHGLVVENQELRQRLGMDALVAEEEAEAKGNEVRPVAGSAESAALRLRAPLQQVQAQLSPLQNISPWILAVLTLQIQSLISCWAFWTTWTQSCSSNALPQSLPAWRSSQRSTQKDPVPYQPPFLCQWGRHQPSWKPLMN
In short: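 After a 24-hour chemical exposure of HepG2 cells carrying cis-regulated reporters, reporter mRNA levels are assessed. Quantification uses RT-PCR, 6-FAM labelling and capillary electrophoresis. Gain- or loss-of-signal is fitted against DMSO.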

[5] = ATG_GAL4_TRANS: Attagene TRANS-FACTORIAL HepG2 Assay for GAL4 (Internal Marker) (AID 2282976; active = hit-call score of the fitted dose curve at least 0.9, where 1 is the maximum); settings: HepG2 Attagene TRANS GAL4 internal marker reporter
In short: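 Background-control readout: GAL4-UAS reporter transcript in transiently transfected HepG2 cells after 24 h compound exposure. Measured by RT-PCR, 6-FAM primer extension, HpaI digest and capillary electrophoresis; gain-of-signal fit versus DMSO.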

Measured: outcome

CCCCCCCC1CCCC1=O (stereo not given)
inactive: all assays above
